Platelet DG rel – inhibitors of platelet dense granule secretion, primary screen, cell-based, MLPCN, human platelets. human platelet-rich plasma, SFLLRN dense granule ATP release, luminescence. inhibition, %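 (compounds screened at 7.5 µM in platelet-rich plasma)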. 300,000 compounds, 0.22% hits. AID 1663, 2009;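 active = mean replicate score, as percent of positive control, at or above 50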
TROY signal inh – inhibitors of TROY-driven NF-kB signaling, primary screen, Q293 LMP1-TROYcd cells, NF-kB luciferase, uHTS | inhibition, % at 10 µM | Q293 LMP1-TROYcd NF-kB luciferase reporter, 4 h | 360,000 compounds, 0.98% hits;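 active = compounds whose plate-normalised and pattern-corrected inhibition of the luciferase reporter signal at the single screening dose is 50% or more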
TRAIL sens C8 – viability loss with TRAIL in NB7+C8 cells, primary screen, TRAIL sensitizer project, cell-based, ATPlite luminescence; AID 624354, 2012; inhibition (viability loss, TRAIL sensitization), % at 10 µM; 360,000 compounds, 1% hits;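 active = compounds causing at least 50% loss of cell viability in the single-dose screen, relative to plate controls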
PPC-1+TRAIL kill – compounds killing PPC-1 cancer cells with TRAIL present, primary screen, TRAIL potentiator project, ATPLite luminescence, uHTS; PPC-1 cells + TRAIL, ATPLite viability luminescence; cell killing (% activity), % at 4 µM or 5 µM; AID 1443, 2008; 220,000 compounds, 0.41% hits;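 active = cell killing above 50% in the first pass at 4 µM, then a duplicate retest at 5 µM averaging 50% or more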;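 note: plate controls were cells with TRAIL plus DMSO for no effect and medium-only wells lacking cells for full effect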
TWEAK Fn14 block – inhibitors of TWEAK-Fn14 signaling, primary screen, luciferase reporter cells, uHTS; TWEAK-stimulated Fn14 reporter cells, luciferase luminescence, 8 h; AID 1159606, 2016; inhibition, % at 10 µM; 360,000 compounds, 2% hits; in the data active = inhibition above about 50%
HSP90 inh – HSP90 inhibitors, primary screen, cell lysate, luminescence. Heat shock protein HSP 90 (rabbit reticulocyte lysate; luciferase refolding). Rabbit reticulocyte lysate, luciferase refolding luminescence, 3 h. inhibition, % at 5.6 µM. 290,000 compounds, 0.91% hits;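 active = inhibition above the screen-wide mean plus 3 SD, computed separately per campaign, cut at about 16% in these data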;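 note: 0% = DMSO wells and 100% = 60 µM geldanamycin wells; inhibitors lower the luminescence because luciferase stays unfolded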
* = called active by the depositor; nt = no result shown. Rows were chosen to be rich in hits. Some 3.5% of all compounds tested hit in one or more screens of this group.

SMILES | Platelet DG rel | TROY signal inh | TRAIL sens C8 | PPC-1+TRAIL kill | TWEAK Fn14 block | HSP90 inh
O=C(CCCn1c(=S)[nH]c2cc3c(cc2c1=O)OCO3)N1CCN(c2ccc(Cl)cc2)CC1 | 1 | 58* | 21 | 1 | 17 | 2
Nc1nc(Sc2ccc([N+](=O)[O-])c3nonc23)c2[nH]cnc2n1 | nt | -7 | 75* | nt | 32 | nt
C1=C(CCNc2ncnc3c2[nH]c2ccccc23)CCCC1 | nt | 40 | 39 | 15 | 69* | 6
Cn1cc(C=O)c(-c2ccc3c(c2)OCCCO3)n1 | 0 | 25 | -4 | nt | 71* | 2
O=C(Nc1ccc(Cl)c([N+](=O)[O-])c1)C(Sc1ccccc1)c1ccccc1 (stereo not given) | 8 | 55* | 26 | 20 | 94* | 0
C/C(=N\NC(=O)c1nnn(-c2nonc2N)c1-c1ccc2c(c1)OCO2)c1cccs1 | 0 | -5 | 9 | nt | -4 | 0
O=C(CCCOc1ccc(Br)cc1)NCCc1ccc(OC(F)F)cc1 | 17 | 25 | 6 | nt | 31 | -1
COc1cc(/C=C/C(=O)N2C(=O)c3cccc(N)c3C2=O)cc(OC)c1OC | -3 | -37 | 0 | 10 | 92* | -4
O=C1NC(=S)N/C1=C\c1cccnc1 | 0 | 32 | 2 | 3 | 50* | -2
CCOc1ncccc1C(=O)OCC(=O)NC1CCCCC1 | nt | -10 | 3 | nt | 2 | nt
CN(Cc1ccccc1)C(=O)c1ccc(NC(=O)Cc2ccc([N+](=O)[O-])cc2)cc1 | nt | 7 | -10 | nt | 3 | nt
Cc1ccc(/C(O)=C2/C(=O)C(=O)N(Cc3cccnc3)C2c2ccccn2)cc1 (stereo not given) | -2 | -58 | -2 | 11 | -16 | 1
CN(CC(=O)Nc1ccc(C#N)cc1)Cc1ccc(Cl)cc1 | -4 | 2 | -3 | -5 | -3 | 3
CCC(=O)N1CCN(c2ccc(NC(=S)NC(=O)c3cc4ccccc4o3)cc2)CC1 | -18 | 61* | 46 | nt | 18 | 0
CCC(=O)N1CCc2cc(S(=O)(=O)NC(C(=O)NC3CCCc4ccccc43)C(C)C)ccc21 (stereo not given) | 1 | -9 | 8 | 62* | -3 | 5
COc1ccc(OCCC(=O)OCC(=O)Nc2cccc(Br)c2)cc1 | -35 | 50 | 2 | 9 | 101* | -2
O=C(Oc1c(CN2CCOCC2)cc(Cl)c2cccnc12)c1ccccc1Br | -1 | 5 | 55* | 0 | -6 | 6
COc1cc(NCCCCC(C)N)c2nccc(C)c2c1 (stereo not given) | nt | -9 | 54* | nt | 6 | nt
CC(CC(=O)c1ccc(F)cc1)N1CCN(c2ccccc2)CC1 (stereo not given) | nt | 5 | -3 | nt | -15 | nt
Cc1ccc(S(=O)(=O)NCC(=O)NCC(=O)N2CCC(C)CC2)cc1 | 0 | 3 | -4 | nt | 4 | -1
O=C(COC(=O)C12CC3CC(CC(O)(C3)C1)C2)Nc1ccc(Br)cc1F | nt | 58* | 5 | nt | 33 | nt
O=C(Nc1nccs1)c1ccc(-c2ccc(F)cc2)o1 | 0 | -77 | 54* | 49 | 29 | 2
O=C(/C=C/c1ccoc1)c1ccccc1O | 0 | -12 | -6 | 5 | -2 | 1
Cc1cc(=O)[nH]c(N/N=C/c2ccccc2C(F)(F)F)n1 | -15 | 5 | 2 | 18 | 1 | 8
CC(=O)N1CCC(CCCC2CCN(C(C)=O)CC2)CC1 | -8 | -5 | -10 | nt | 16 | nt
SMILES | Platelet DG rel | TROY signal inh | TRAIL sens C8 | PPC-1+TRAIL kill | TWEAK Fn14 block | HSP90 inh
Cc1cc(C)nc(Sc2ncnc3c2oc2ccccc23)n1 | 1 | -31 | 6 | 3 | 56* | -4
O=C(NC1CCCCC1)C(c1ccccn1)N(C(=O)c1csnn1)c1ccccc1 (stereo not given) | -16 | -11 | 0 | nt | 11 | -3
O=C(Cc1cccs1)Nc1cccc(-c2nc3cc4ccccc4cc3[nH]2)c1 | 35 | 57* | 73* | 47 | 74* | 3
c1ccc(CSc2ccc(-c3cccs3)nn2)cc1 | -1 | -65 | 54* | 24 | -24 | -6
COc1cc2cnc(C3=CCCCC3)cc2cc1OC | nt | -54 | -20 | nt | -32 | nt
c1coc(CN(Cc2ccco2)c2ncnc3c2oc2ccccc23)c1 | -5 | 18 | 21 | 4 | 66* | -2
COc1ccc(S(=O)(=O)Cc2ccc(C(=O)N3CCN(c4cccc(C)c4C)CC3)o2)cc1 | 2 | 11 | 4 | 4 | 2 | -3
CN1CCN(C2=C(NS(=O)(=O)c3cccs3)C(=O)c3ccccc3C2=O)CC1 | 8 | -32 | 27 | -12 | -14 | 0
CCN(CC(=O)Nc1ccc(NC(C)=O)cc1)C(=O)CN1C(=O)NC2(CCCC2)C1=O | 1 | 4 | -6 | nt | -9 | nt
CCOc1ccc(N(CC(=O)Nc2c(C)cccc2C)S(=O)(=O)c2c(C)[nH]c(=O)[nH]c2=O)cc1 | -1 | 12 | -7 | 18 | 80* | 2
Cc1ccccc1S(=O)(=O)NC(=O)C1(C)CCN1C(=O)CC1CCCC1 (stereo not given) | nt | -3 | 5 | nt | 3 | nt
O=C(Nc1ncc(Cc2ccccc2)s1)c1cccs1 | 9 | 15 | 51* | 2 | 47 | 13
O=C(Nc1nc2c(F)cccc2s1)c1ccco1 | 5 | -38 | 32 | nt | 28 | 15
O=C(c1cc(-c2ccc(O)cc2)on1)N1CCCCCC1 | -6 | -51 | 10 | nt | -6 | 12
O=C(NCC1CCCO1)C1CC(=O)N(c2ccc(Cl)cc2)C1 (stereo not given) | 6 | 14 | -10 | nt | 11 | 1
Cn1cnc2ncnn2c1=S | nt | -7 | 9 | nt | -58 | nt
C/C(=N\Nc1ncc(Cl)cc1Cl)c1ccccn1 | 23 | 0 | 89* | -3 | 92* | 3
Cn1c(=O)[nH]c2nnc(-c3ccc(Cl)c(Cl)c3)nc2c1=O | -13 | 4 | 30 | 34 | 57* | 4
COc1ccc(-c2cc(C(=O)N3CCN(c4ccccc4)CC3)no2)cc1 | 1 | 38 | -8 | nt | 50* | -2
COc1ncnc2sc(-c3ccccc3)cc12 | 61* | -43 | -1 | -2 | -9 | 0
Cc1noc(C)c1S(=O)(=O)NC(=O)C1(C)CCN1C(=O)C1(c2ccc(Cl)cc2)CCC1 (stereo not given) | nt | 12 | -2 | nt | 11 | nt

Source: PubChem BioAssay
